From the supplement of paper PMC4466140

Target: ScBbc1
Experiment: SPOT peptide array binding signal intensity (averaged, normalized) (arbitrary units (background-subtracted, floor 0; scale differs between SH3 domains)); higher = stronger binding of the SH3 domain to the peptide
Outline: (§1)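 The binding signal is the normalized, background-subtracted spot intensity averaged over replicates; its arbitrary units differ between domains. It was obtained by incubating 10 μg/ml GST-fused SH3 domains from four yeast species overnight at 4°C in TBS-based blocking buffer on cellulose membranes with synthetic 15-mer peptides, cysteines replaced by serines, then detecting with anti-GST antibody, HRP anti-mouse secondary and luminol.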

Binder	SPOT peptide array binding signal intensity
AAAPKHAPPPVPNET	≤ 0

Target: ScBem1-D1
Experiment: as above
Outline: as §1

Binder	SPOT peptide array binding signal intensity
AAAPKHAPPPVPNET	≤ 0

Target: ScBzz1-D1
Experiment: as above
Outline: as §1

Binder	SPOT peptide array binding signal intensity
AAAPKHAPPPVPNET	413

Target: ScBzz1-D2
Experiment: as above
Outline: as §1

Binder	SPOT peptide array binding signal intensity
AAAPKHAPPPVPNET	≤ 0

Target: ScCyk3
Experiment: as above
Outline: as §1

Binder	SPOT peptide array binding signal intensity
AAAPKHAPPPVPNET	≤ 0

Target: ScFus1
Experiment: as above
Outline: as §1

Binder	SPOT peptide array binding signal intensity
AAAPKHAPPPVPNET	≤ 0

Target: ScHof1
Experiment: as above
Outline: as §1

Binder	SPOT peptide array binding signal intensity
AAAPKHAPPPVPNET	≤ 0

Target: ScHse1
Experiment: as above
Outline: as §1

Binder	SPOT peptide array binding signal intensity
AAAPKHAPPPVPNET	≤ 0

Target: ScLsb1
Experiment: as above
Outline: as §1

Binder	SPOT peptide array binding signal intensity
AAAPKHAPPPVPNET	≤ 0

Target: ScLsb2
Experiment: as above
Outline: as §1

Binder	SPOT peptide array binding signal intensity
AAAPKHAPPPVPNET	≤ 0

Target: ScLsb3
Experiment: as above
Outline: as §1

Binder	SPOT peptide array binding signal intensity
AAAPKHAPPPVPNET	≤ 0

Target: ScLsb4
Experiment: as above
Outline: as §1

Binder	SPOT peptide array binding signal intensity
AAAPKHAPPPVPNET	≤ 0

Target: ScMyo3
Experiment: as above
Outline: as §1

Binder	SPOT peptide array binding signal intensity
AAAPKHAPPPVPNET	1370

Target: ScMyo5
Experiment: as above
Outline: as §1

Binder	SPOT peptide array binding signal intensity
AAAPKHAPPPVPNET	1840

Target: ScNbp2
Experiment: as above
Outline: as §1

Binder	SPOT peptide array binding signal intensity
AAAPKHAPPPVPNET	≤ 0

Target: ScPex13
Experiment: as above
Outline: as §1

Binder	SPOT peptide array binding signal intensity
AAAPKHAPPPVPNET	≤ 0

Target: ScRvs167
Experiment: as above
Outline: as §1

Binder	SPOT peptide array binding signal intensity
AAAPKHAPPPVPNET	0.167

Target: ScSho1
Experiment: as above
Outline: as §1

Binder	SPOT peptide array binding signal intensity
AAAPKHAPPPVPNET	≤ 0

Target: ScSla1-D1-D2
Experiment: as above
Outline: as §1

Binder	SPOT peptide array binding signal intensity
AAAPKHAPPPVPNET	≤ 0

Target: ScSla1-D3
Experiment: as above
Outline: as §1

Binder	SPOT peptide array binding signal intensity
AAAPKHAPPPVPNET	≤ 0

Target: SpAbp1-D1
Experiment: as above
Outline: as §1

Binder	SPOT peptide array binding signal intensity
AAAPKHAPPPVPNET	≤ 0

Target: SpBbc1
Experiment: as above
Outline: as §1

Binder	SPOT peptide array binding signal intensity
AAAPKHAPPPVPNET	1.5

Target: SpBzz1-D1
Experiment: as above
Outline: as §1

Binder	SPOT peptide array binding signal intensity
AAAPKHAPPPVPNET	≤ 0

Target: SpBzz1-D2
Experiment: as above
Outline: as §1

Binder	SPOT peptide array binding signal intensity
AAAPKHAPPPVPNET	≤ 0

Target: SpCyk3
Experiment: as above
Outline: as §1

Binder	SPOT peptide array binding signal intensity
AAAPKHAPPPVPNET	≤ 0

Target: SpHof1
Experiment: as above
Outline: as §1

Binder	SPOT peptide array binding signal intensity
AAAPKHAPPPVPNET	≤ 0

Target: SpHof1-2
Experiment: as above
Outline: as §1

Binder	SPOT peptide array binding signal intensity
AAAPKHAPPPVPNET	≤ 0

Target: SpHof1-3
Experiment: as above
Outline: as §1

Binder	SPOT peptide array binding signal intensity
AAAPKHAPPPVPNET	5.75

Target: SpHse1
Experiment: as above
Outline: as §1

Binder	SPOT peptide array binding signal intensity
AAAPKHAPPPVPNET	58.8

Target: SpLsb1
Experiment: as above
Outline: as §1

Binder	SPOT peptide array binding signal intensity
AAAPKHAPPPVPNET	≤ 0

Target: SpLsb4
Experiment: as above
Outline: as §1

Binder	SPOT peptide array binding signal intensity
AAAPKHAPPPVPNET	≤ 0

Target: SpMyo1
Experiment: as above
Outline: as §1

Binder	SPOT peptide array binding signal intensity
AAAPKHAPPPVPNET	1720

Target: SpNbp2
Experiment: as above
Outline: as §1

Binder	SPOT peptide array binding signal intensity
AAAPKHAPPPVPNET	≤ 0

Target: SpPex13
Experiment: as above
Outline: as §1

Binder	SPOT peptide array binding signal intensity
AAAPKHAPPPVPNET	≤ 0

Target: SpRvs167
Experiment: as above
Outline: as §1

Binder	SPOT peptide array binding signal intensity
AAAPKHAPPPVPNET	≤ 0

Target: SpSla1-D1-D2
Experiment: as above
Outline: as §1

Binder	SPOT peptide array binding signal intensity
AAAPKHAPPPVPNET	≤ 0

Target: SpSla1-D3
Experiment: as above
Outline: as §1

Binder	SPOT peptide array binding signal intensity
AAAPKHAPPPVPNET	≤ 0
